# In article PMC11006913:
# Changes are numbered by the printed parent chain.
# What was measured:
# Assay in all cases: PBM; 200 nM protein, PBS
# Settings in all cases: dsDNA, one strand shown
# [1] = target: HOXC10 (Homo sapiens, UniProt Q9NYD6 254-340)
# [2] = target: HOXA2 (Homo sapiens, UniProt O43364 129-215, R185T)
# [3] = target: HOXA2 (Homo sapiens, UniProt O43364 129-215, R185K)
# [4] = target: HOXC10 (Homo sapiens, UniProt Q9NYD6 254-340, K271E)
# [5] = target: HOXA2 (Homo sapiens, UniProt O43364 129-215, Y150S)
# Chain of HOXA2 (Homo sapiens, UniProt O43364 129-215, Y150S) (O43364 129-215 Y150S): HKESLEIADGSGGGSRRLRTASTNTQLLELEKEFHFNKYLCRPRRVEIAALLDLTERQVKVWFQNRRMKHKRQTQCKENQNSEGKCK
# [6] = target: HOXA2 (Homo sapiens, UniProt O43364 129-215)
# Chain of HOXA2 (Homo sapiens, UniProt O43364 129-215) (O43364 129-215): as the sequence (O43364 129-215 Y150S) above, with S22Y counted along it
# [7] = target: PROP1 (Homo sapiens, UniProt O75360 56-141)
# Chain of PROP1 (Homo sapiens, UniProt O75360 56-141) (O75360 56-141): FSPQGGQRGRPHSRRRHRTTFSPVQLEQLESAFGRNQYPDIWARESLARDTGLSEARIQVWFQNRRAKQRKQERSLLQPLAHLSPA
# [8] = target: PROP1 (Homo sapiens, UniProt O75360 56-141, R99H)
# Chain of PROP1 (Homo sapiens, UniProt O75360 56-141, R99H) (O75360 56-141 R99H): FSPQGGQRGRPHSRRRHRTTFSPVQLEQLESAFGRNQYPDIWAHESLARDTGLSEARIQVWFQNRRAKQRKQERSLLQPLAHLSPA
# [9] = target: PROP1 (Homo sapiens, UniProt O75360 56-141, F88S)
# Chain of PROP1 (Homo sapiens, UniProt O75360 56-141, F88S) (O75360 56-141 F88S): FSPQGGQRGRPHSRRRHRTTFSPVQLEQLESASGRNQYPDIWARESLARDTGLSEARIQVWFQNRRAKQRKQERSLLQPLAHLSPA
# [10] = target: HOXD13 (Homo sapiens, UniProt P35453 263-343, T313R)
# Chain of HOXD13 (Homo sapiens, UniProt P35453 263-343, T313R) (P35453 263-343 T313R): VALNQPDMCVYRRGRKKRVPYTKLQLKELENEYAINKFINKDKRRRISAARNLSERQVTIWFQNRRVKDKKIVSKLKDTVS
# [11] = target: HOXD13 (Homo sapiens, UniProt P35453 263-343)
# Chain of HOXD13 (Homo sapiens, UniProt P35453 263-343) (P35453 263-343): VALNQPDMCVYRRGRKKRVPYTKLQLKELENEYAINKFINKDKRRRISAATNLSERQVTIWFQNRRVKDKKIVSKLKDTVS
# [12] = target: HOXD13 (Homo sapiens, UniProt P35453 263-343, T313A)
# Chain of HOXD13 (Homo sapiens, UniProt P35453 263-343, T313A) (P35453 263-343 T313A): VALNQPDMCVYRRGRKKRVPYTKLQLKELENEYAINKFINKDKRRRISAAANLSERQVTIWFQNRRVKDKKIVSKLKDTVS
# [13] = target: ALX3 (Homo sapiens, UniProt O95076 139-225, N203Q)
# Chain of ALX3 (Homo sapiens, UniProt O95076 139-225, N203Q) (O95076 139-225 N203Q): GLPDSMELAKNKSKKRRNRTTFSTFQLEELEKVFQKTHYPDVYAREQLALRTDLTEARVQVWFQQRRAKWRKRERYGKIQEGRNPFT
# [14] = target: ALX3 (Homo sapiens, UniProt O95076 139-225)
# Chain of ALX3 (Homo sapiens, UniProt O95076 139-225) (O95076 139-225): as the sequence (O95076 139-225 N203Q) above, with Q65N counted along it
# [15] = target: ALX3 (Homo sapiens, UniProt O95076 139-225, L168Q)
# Chain of ALX3 (Homo sapiens, UniProt O95076 139-225, L168Q) (O95076 139-225 L168Q): as the sequence (O95076 139-225 N203Q) above, with L30Q, Q65N counted along it
# [16] = target: ALX3 (Homo sapiens, UniProt O95076 139-225, L168V)
# Chain of ALX3 (Homo sapiens, UniProt O95076 139-225, L168V) (O95076 139-225 L168V): as the sequence (O95076 139-225 N203Q) above, with L30V, Q65N counted along it
# [17] = target: ALX3 (Homo sapiens, UniProt O95076 139-225, N203S)
# Chain of ALX3 (Homo sapiens, UniProt O95076 139-225, N203S) (O95076 139-225 N203S): as the sequence (O95076 139-225 N203Q) above, with Q65S counted along it
# [18] = target: ALX4 (Homo sapiens, UniProt Q9H161 200-286)
# Chain of ALX4 (Homo sapiens, UniProt Q9H161 200-286) (Q9H161 200-286): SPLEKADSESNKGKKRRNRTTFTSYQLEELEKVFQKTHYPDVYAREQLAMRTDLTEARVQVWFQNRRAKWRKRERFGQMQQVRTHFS
# [19] = target: ALX4 (Homo sapiens, UniProt Q9H161 200-286, Q225E)
# Chain of ALX4 (Homo sapiens, UniProt Q9H161 200-286, Q225E) (Q9H161 200-286 Q225E): as the sequence (Q9H161 200-286) above, with Q26E counted along it
# [20] = target: MSX2 (Homo sapiens, UniProt P35548 130-214, R199I)
# Chain of MSX2 (Homo sapiens, UniProt P35548 130-214, R199I) (P35548 130-214 R199I): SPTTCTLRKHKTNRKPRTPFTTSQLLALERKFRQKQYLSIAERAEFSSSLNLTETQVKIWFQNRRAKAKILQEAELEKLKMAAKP
# [21] = target: MSX2 (Homo sapiens, UniProt P35548 130-214)
# Chain of MSX2 (Homo sapiens, UniProt P35548 130-214) (P35548 130-214): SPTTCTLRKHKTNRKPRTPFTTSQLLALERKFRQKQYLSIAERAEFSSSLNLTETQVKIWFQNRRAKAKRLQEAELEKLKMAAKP
# [22] = target: MSX2 (Homo sapiens, UniProt P35548 130-214, F161Y)
# Chain of MSX2 (Homo sapiens, UniProt P35548 130-214, F161Y) (P35548 130-214 F161Y): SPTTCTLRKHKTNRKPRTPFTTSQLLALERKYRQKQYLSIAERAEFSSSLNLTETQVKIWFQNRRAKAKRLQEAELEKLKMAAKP
# [23] = target: T1, PAX4 (Homo sapiens, UniProt O43316 9-242, R200K)
# T1 sequence: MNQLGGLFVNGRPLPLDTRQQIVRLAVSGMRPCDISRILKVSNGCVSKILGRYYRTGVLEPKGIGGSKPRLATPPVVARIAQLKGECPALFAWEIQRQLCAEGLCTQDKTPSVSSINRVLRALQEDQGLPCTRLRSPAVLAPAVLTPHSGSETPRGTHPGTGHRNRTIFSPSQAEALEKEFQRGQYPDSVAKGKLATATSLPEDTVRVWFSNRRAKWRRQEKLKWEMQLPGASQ
# [24] = target: T2, PAX4 (Homo sapiens, UniProt O43316 9-242)
# T2 sequence: T1 sequence with K192R
# [25] = target: T3, PAX4 (Homo sapiens, UniProt O43316 9-242, R200Q)
# T3 sequence: T1 sequence with K192Q
# [26] = target: T4, PAX4 (Homo sapiens, UniProt O43316 9-242, F177V)
# T4 sequence: T1 sequence with F169V, K192R
# [27] = target: T5, PAX4 (Homo sapiens, UniProt O43316 9-242, F177Y)
# T5 sequence: T1 sequence with F169Y, K192R
# [28] = target: T6, PAX4 (Homo sapiens, UniProt O43316 9-242, R227W)
# T6 sequence: T1 sequence with K192R, R219W
# Chain of HOXC10 (Homo sapiens, UniProt Q9NYD6 254-340, K271E) (Q9NYD6 254-340 K271E): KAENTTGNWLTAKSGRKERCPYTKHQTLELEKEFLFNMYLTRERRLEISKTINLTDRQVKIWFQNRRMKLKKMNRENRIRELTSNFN
# Chain of HOXA2 (Homo sapiens, UniProt O43364 129-215, R185K) (O43364 129-215 R185K): as the sequence (O43364 129-215 Y150S) above, with S22Y, R57K counted along it
# Chain of HOXA2 (Homo sapiens, UniProt O43364 129-215, R185T) (O43364 129-215 R185T): as the sequence (O43364 129-215 Y150S) above, with S22Y, R57T counted along it
# Chain of HOXC10 (Homo sapiens, UniProt Q9NYD6 254-340) (Q9NYD6 254-340): as the sequence (Q9NYD6 254-340 K271E) above, with E18K counted along it
sequence,measurement,setting,value
CGCCCCCC,binding signal,[1],"9.91 upbm affinity estimate (log intensity, higher = more binding, comparable within an allelic series)"
same,binding signal,[2],"6.85 upbm affinity estimate (log intensity, higher = more binding, comparable within an allelic series)"
same,binding signal,[3],"9.91 upbm affinity estimate (log intensity, higher = more binding, comparable within an allelic series)"
same,binding signal,[4],"9.87 upbm affinity estimate (log intensity, higher = more binding, comparable within an allelic series)"
same,binding signal,[5],"10.3 upbm affinity estimate (log intensity, higher = more binding, comparable within an allelic series)"
same,binding signal,[6],"6.92 upbm affinity estimate (log intensity, higher = more binding, comparable within an allelic series)"
CTGCCCCC,binding signal,[1],"9.96 upbm affinity estimate (log intensity, higher = more binding, comparable within an allelic series)"
same,binding signal,[2],"6.91 upbm affinity estimate (log intensity, higher = more binding, comparable within an allelic series)"
same,binding signal,[3],"9.95 upbm affinity estimate (log intensity, higher = more binding, comparable within an allelic series)"
same,binding signal,[4],"9.97 upbm affinity estimate (log intensity, higher = more binding, comparable within an allelic series)"
same,binding signal,[7],"6.68 upbm affinity estimate (log intensity, higher = more binding, comparable within an allelic series)"
same,binding signal,[8],"6.59 upbm affinity estimate (log intensity, higher = more binding, comparable within an allelic series)"
same,binding signal,[9],"6.14 upbm affinity estimate (log intensity, higher = more binding, comparable within an allelic series)"
same,binding signal,[5],"10.3 upbm affinity estimate (log intensity, higher = more binding, comparable within an allelic series)"
same,binding signal,[6],"7.21 upbm affinity estimate (log intensity, higher = more binding, comparable within an allelic series)"
CTTTATTA,binding signal,[1],"12.2 upbm affinity estimate (log intensity, higher = more binding, comparable within an allelic series)"
same,binding signal,[10],"10.6 upbm affinity estimate (log intensity, higher = more binding, comparable within an allelic series)"
same,binding signal,[11],"11.8 upbm affinity estimate (log intensity, higher = more binding, comparable within an allelic series)"
same,binding signal,[4],"11.7 upbm affinity estimate (log intensity, higher = more binding, comparable within an allelic series)"
same,binding signal,[12],"11.5 upbm affinity estimate (log intensity, higher = more binding, comparable within an allelic series)"
CGAAGGGC,binding signal,[1],"9.97 upbm affinity estimate (log intensity, higher = more binding, comparable within an allelic series)"
same,binding signal,[13],"7.68 upbm affinity estimate (log intensity, higher = more binding, comparable within an allelic series)"
same,binding signal,[4],"10.1 upbm affinity estimate (log intensity, higher = more binding, comparable within an allelic series)"
same,binding signal,[14],"7.61 upbm affinity estimate (log intensity, higher = more binding, comparable within an allelic series)"
same,binding signal,[15],"7.69 upbm affinity estimate (log intensity, higher = more binding, comparable within an allelic series)"
same,binding signal,[16],"7.8 upbm affinity estimate (log intensity, higher = more binding, comparable within an allelic series)"
same,binding signal,[17],"7.67 upbm affinity estimate (log intensity, higher = more binding, comparable within an allelic series)"
AATACTAG,binding signal,[1],"10.7 upbm affinity estimate (log intensity, higher = more binding, comparable within an allelic series)"
ATGCATAA,binding signal,[1],"11.2 upbm affinity estimate (log intensity, higher = more binding, comparable within an allelic series)"
same,binding signal,[18],"10.3 upbm affinity estimate (log intensity, higher = more binding, comparable within an allelic series)"
same,binding signal,[19],"9.57 upbm affinity estimate (log intensity, higher = more binding, comparable within an allelic series)"
same,binding signal,[4],"10.9 upbm affinity estimate (log intensity, higher = more binding, comparable within an allelic series)"
GCCCGCAC,binding signal,[1],"10.1 upbm affinity estimate (log intensity, higher = more binding, comparable within an allelic series)"
same,binding signal,[2],"7.43 upbm affinity estimate (log intensity, higher = more binding, comparable within an allelic series)"
same,binding signal,[20],"9.56 upbm affinity estimate (log intensity, higher = more binding, comparable within an allelic series)"
same,binding signal,[3],"10.2 upbm affinity estimate (log intensity, higher = more binding, comparable within an allelic series)"
same,binding signal,[4],"9.97 upbm affinity estimate (log intensity, higher = more binding, comparable within an allelic series)"
same,binding signal,[21],"9.65 upbm affinity estimate (log intensity, higher = more binding, comparable within an allelic series)"
same,binding signal,[22],"9.65 upbm affinity estimate (log intensity, higher = more binding, comparable within an allelic series)"
same,binding signal,[5],"10.4 upbm affinity estimate (log intensity, higher = more binding, comparable within an allelic series)"
same,binding signal,[6],"7.36 upbm affinity estimate (log intensity, higher = more binding, comparable within an allelic series)"
AGGGAGGC,binding signal,[1],"9.98 upbm affinity estimate (log intensity, higher = more binding, comparable within an allelic series)"
same,binding signal,[23],"9.2 upbm affinity estimate (log intensity, higher = more binding, comparable within an allelic series)"
same,binding signal,[24],"9.2 upbm affinity estimate (log intensity, higher = more binding, comparable within an allelic series)"
same,binding signal,[25],"9.17 upbm affinity estimate (log intensity, higher = more binding, comparable within an allelic series)"
same,binding signal,[26],"9.02 upbm affinity estimate (log intensity, higher = more binding, comparable within an allelic series)"
same,binding signal,[4],"10 upbm affinity estimate (log intensity, higher = more binding, comparable within an allelic series)"
same,binding signal,[27],"9.16 upbm affinity estimate (log intensity, higher = more binding, comparable within an allelic series)"
same,binding signal,[28],"9.18 upbm affinity estimate (log intensity, higher = more binding, comparable within an allelic series)"
